# Source: PubChem BioAssay
# Active and inactive are the calls of the source.
# What was measured:
# [1] = system: Plasmodium falciparum Sir2 (PF13_0152, Sir2A); test: Plasmodium falciparum Sir2A binding compounds – biochemical, small-molecule microarray, 635 nm fluorescence, primary screen (AID 1098); conditions: fluorescence 635 nm, higher = more signal;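 also: score merges spot fluorescence intensity with its signal-to-noise ratio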
# [2] = probe aDKK1 binding to arrayed compounds – biochemical, biotinylated probe, 635/667 nm fluorescence, primary screen (AID 1099); conditions: small-molecule microarray, higher = more signal;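 also: score merges 667nm spot fluorescence with signal to noise across triplicate slides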
# [3] = probe aCHRDL2 binding to arrayed compounds – biochemical, biotinylated probe, 635/667 nm fluorescence, primary screen (AID 1100); conditions: small-molecule microarray, higher = more signal
# [4] = change in splice reporter luminescence, either direction, cell-based, HEK293, spliceosome inhibition project, primary screen (AID 1101); conditions: HEK293 splicing luciferase reporter, 24 h, higher = more signal, called active from +8 up or from −8 down;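 also: HEK293 cells carrying a splicing-competent luciferase reporter gene; test concentration not given here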
# [5] = biological target: Fibroblast growth factor 10 (Homo sapiens) (UniProt O15520); test: compounds binding fibroblast growth factor 10 – biochemical, small-molecule microarray, 635 nm fluorescence, primary screen (AID 1102); conditions: FGF10 binding, fluorescence 635 nm, higher = more signal
# [6] = system: glycogen synthase kinase-3 (GSK3A per assay name; protocol says GSK3B); test: compounds binding glycogen synthase kinase-3 – biochemical, small-molecule microarray, 635 nm fluorescence, GSK3A, primary screen (AID 1103); conditions: fluorescence 635 nm, higher = more signal; also: the record names both GSK3A and GSK3B
# [7] = biological target: Epidermal growth factor receptor (Homo sapiens) (UniProt P00533); test: compounds binding epidermal growth factor receptor – biochemical, small-molecule microarray, 635 nm fluorescence, primary screen (AID 1104); conditions: EGFR binding, higher = more signal;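 also: score merges 667 nm emission intensity with spot signal to noise over triplicate slides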
# [8] = biological target: Follistatin-related protein 3 (Homo sapiens) (UniProt O95633); test: compounds binding follistatin-related protein 3 – biochemical, small-molecule microarray, 635 nm fluorescence, primary screen (AID 1105); conditions: FSTL3 binding, higher = more signal;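 also: score merges emission near 667 nm and signal to noise per printed spot across three slides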
# [9] = biological target: Dickkopf-related protein 1 (Homo sapiens) (UniProt O94907); test: small molecules binding DKK1 protein – biochemical, small-molecule microarray, 635 nm fluorescence scan, primary screen (AID 1106); conditions: higher = more signal;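 also: score merges emission near 667 nm with signal to noise over three replicate slides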
# [10] = system: Inhibin beta A chain (activin A); test: small molecules binding activin A – biochemical, small-molecule microarray, 635 nm fluorescence scan, primary screen (AID 1107); conditions: INHBA, higher = more signal;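 also: mouse activin A protein probed at 4.33 µg/mL on printed slides; score merges bound-protein fluorescence near 667 nm with spot signal-to-noise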
# [11] = system: Human papillomavirus type 1a protein E7 (residues 44-93); test: small molecules binding HPV E7 44-93 – biochemical, small-molecule microarray, residues 44-93, 635 nm fluorescence, primary screen (AID 1108); conditions: fluorescence 635 nm, higher = more signal;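 also: E7 fragment applied at 1 µg/mL in TBST for 1 h at 4 C; score combines spot fluorescence with its signal to noise ratio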
# [12] = hepatitis C replication reporter changes, two-sided – Huh7 cells, luciferase reporter, HCV replication inhibitor project, primary screen (AID 1109); conditions: Huh7 HCV replicon luciferase reporter, 48 h; higher = more signal;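 also: huh7 hepatoma cells harbouring a luciferase neomycin HCV replicon reporter; luciferase luminescence as measure of HCV replicon replication; test concentration not given here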
# [13] = biological target: Left-right determination factor 2 (Homo sapiens) (UniProt O00292); test: small molecules binding LEFTY2 protein – biochemical, small-molecule microarray, 635 nm fluorescence scan, primary screen (AID 1110); conditions: higher = more signal
# [14] = biological target: Calmodulin-1 (Homo sapiens) (UniProt P0DP23); test: small molecules binding calmodulin-1 with EGTA – biochemical, small-molecule microarray, Cy5-labelled CALM1, profiling panel (AID 1111); conditions: Cy5-CALM1 binding fluorescence, higher = more signal;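 also: labelled calmodulin applied in Tris saline Tween buffer holding calcium plus EGTA and DTT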
# [15] = biological target: Calmodulin-1 (Homo sapiens) (UniProt P0DP23); test: small molecules binding Ca-loaded calmodulin-1 – biochemical, small-molecule microarray, Cy5-labelled CALM1, plus calcium, artefact control for SMM control-protein annotation, profiling panel (AID 1112); conditions: Cy5-CALM1 binding fluorescence, higher = more signal;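 also: score merges spot fluorescence with signal to noise from triplicate slides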
# [16] = probe aWnt5a binding to arrayed compounds – biochemical, biotinylated probe, 635/667 nm fluorescence, primary screen (AID 1113); conditions: small-molecule microarray, higher = more signal;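 also: score merges 667 nm fluorescence intensity with signal-to-noise per printed feature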
# [17] = probe aShh binding to arrayed compounds – biochemical, biotinylated probe, 635/667 nm fluorescence, primary screen (AID 1114); conditions: small-molecule microarray, higher = more signal;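 also: probe is biotin-labelled aShh protein from a stem cell growth factor screen; measures binding of labelled protein to compounds printed on the slide; score merges feature fluorescence at 667 nm with signal-to-noise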
# [18] = probe aNog binding to arrayed compounds – biochemical, biotinylated probe, 635/667 nm fluorescence, primary screen (AID 1115); conditions: small-molecule microarray, higher = more signal;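 also: probe is biotinylated aNog protein used at 0.15 µg/mL for 1 h at 4 C; z-score combines 667 nm fluorescence of each spot with its signal to noise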
# [19] = biological target: Torsin-1A-interacting protein 1 (Homo sapiens) (UniProt Q5JTV8); test: compound microarray binding of lysate hLAP1 – cell lysate, small-molecule microarray, COS7 lysate, 635/667 nm fluorescence, primary screen (AID 1116); conditions: 635 nm fluorescence, higher = more signal
# [20] = biological target: Alpha-bungarotoxin (Bungarus multicinctus) (UniProt P60615); test: compounds binding labelled alpha-BTX control protein – biochemical, small-molecule microarray, Alexa647 label, 635/667 nm fluorescence, artefact control for SMM control protein annotation, profiling panel (AID 1117); conditions: alpha-BTX-A647 binding fluorescence, higher = more signal
# Sequence of Alpha-bungarotoxin (Bungarus multicinctus) (P60615 whole entry, looked up): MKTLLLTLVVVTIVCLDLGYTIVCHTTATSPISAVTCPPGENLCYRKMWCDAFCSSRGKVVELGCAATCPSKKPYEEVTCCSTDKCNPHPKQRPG
# Sequence of Follistatin-related protein 3 (Homo sapiens) (O95633 whole entry, looked up): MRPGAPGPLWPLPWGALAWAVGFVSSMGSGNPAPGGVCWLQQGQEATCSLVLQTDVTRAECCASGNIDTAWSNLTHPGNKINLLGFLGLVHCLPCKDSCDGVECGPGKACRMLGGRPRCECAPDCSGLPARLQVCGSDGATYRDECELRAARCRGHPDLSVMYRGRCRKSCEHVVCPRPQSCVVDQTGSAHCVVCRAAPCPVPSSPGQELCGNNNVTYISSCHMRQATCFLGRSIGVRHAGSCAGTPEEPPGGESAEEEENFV
# Sequence of Fibroblast growth factor 10 (Homo sapiens) (O15520 whole entry, looked up): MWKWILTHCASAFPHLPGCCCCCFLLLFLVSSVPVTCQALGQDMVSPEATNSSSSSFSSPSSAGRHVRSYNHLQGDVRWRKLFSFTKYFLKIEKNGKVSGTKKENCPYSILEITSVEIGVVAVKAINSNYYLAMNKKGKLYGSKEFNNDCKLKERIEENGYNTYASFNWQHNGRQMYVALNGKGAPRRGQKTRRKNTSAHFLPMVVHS
# Sequence of Left-right determination factor 2 (Homo sapiens) (O00292 whole entry, looked up): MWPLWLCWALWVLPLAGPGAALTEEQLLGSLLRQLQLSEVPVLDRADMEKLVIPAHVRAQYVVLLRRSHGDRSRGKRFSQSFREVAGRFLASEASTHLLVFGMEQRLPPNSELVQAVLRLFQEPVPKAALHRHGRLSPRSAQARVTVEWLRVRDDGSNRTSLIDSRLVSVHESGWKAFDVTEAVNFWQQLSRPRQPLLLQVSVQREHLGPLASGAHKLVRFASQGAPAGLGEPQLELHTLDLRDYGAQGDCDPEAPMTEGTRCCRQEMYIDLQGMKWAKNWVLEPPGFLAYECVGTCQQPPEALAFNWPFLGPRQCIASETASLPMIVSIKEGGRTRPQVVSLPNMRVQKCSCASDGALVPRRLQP
# Sequence of Dickkopf-related protein 1 (Homo sapiens) (O94907 whole entry, looked up): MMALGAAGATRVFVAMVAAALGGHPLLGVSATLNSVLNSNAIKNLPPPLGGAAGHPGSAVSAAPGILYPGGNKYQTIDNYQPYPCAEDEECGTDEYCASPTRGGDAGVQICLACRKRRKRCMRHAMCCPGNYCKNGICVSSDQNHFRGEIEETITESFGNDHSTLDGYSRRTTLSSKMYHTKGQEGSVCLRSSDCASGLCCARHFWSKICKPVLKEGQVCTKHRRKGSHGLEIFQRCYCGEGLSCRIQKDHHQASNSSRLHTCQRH
# Sequence of Torsin-1A-interacting protein 1 (Homo sapiens) (Q5JTV8 whole entry, looked up): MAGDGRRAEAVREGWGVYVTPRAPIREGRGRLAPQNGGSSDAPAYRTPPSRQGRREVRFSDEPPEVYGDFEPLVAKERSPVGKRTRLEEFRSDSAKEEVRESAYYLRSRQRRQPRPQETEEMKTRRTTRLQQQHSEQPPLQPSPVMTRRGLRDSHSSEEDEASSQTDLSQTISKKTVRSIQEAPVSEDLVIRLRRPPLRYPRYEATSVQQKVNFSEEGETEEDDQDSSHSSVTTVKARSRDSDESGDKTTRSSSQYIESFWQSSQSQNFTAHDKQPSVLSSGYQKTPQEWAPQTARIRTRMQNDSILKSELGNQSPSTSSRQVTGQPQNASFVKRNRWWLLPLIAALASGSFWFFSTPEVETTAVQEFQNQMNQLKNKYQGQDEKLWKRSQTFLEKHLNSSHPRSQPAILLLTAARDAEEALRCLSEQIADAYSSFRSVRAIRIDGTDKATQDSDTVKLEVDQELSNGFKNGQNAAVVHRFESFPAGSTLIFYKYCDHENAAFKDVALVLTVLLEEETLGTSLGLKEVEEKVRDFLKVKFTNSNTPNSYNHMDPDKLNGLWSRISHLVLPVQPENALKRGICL
# Sequence of Epidermal growth factor receptor (Homo sapiens) (P00533 whole entry, looked up): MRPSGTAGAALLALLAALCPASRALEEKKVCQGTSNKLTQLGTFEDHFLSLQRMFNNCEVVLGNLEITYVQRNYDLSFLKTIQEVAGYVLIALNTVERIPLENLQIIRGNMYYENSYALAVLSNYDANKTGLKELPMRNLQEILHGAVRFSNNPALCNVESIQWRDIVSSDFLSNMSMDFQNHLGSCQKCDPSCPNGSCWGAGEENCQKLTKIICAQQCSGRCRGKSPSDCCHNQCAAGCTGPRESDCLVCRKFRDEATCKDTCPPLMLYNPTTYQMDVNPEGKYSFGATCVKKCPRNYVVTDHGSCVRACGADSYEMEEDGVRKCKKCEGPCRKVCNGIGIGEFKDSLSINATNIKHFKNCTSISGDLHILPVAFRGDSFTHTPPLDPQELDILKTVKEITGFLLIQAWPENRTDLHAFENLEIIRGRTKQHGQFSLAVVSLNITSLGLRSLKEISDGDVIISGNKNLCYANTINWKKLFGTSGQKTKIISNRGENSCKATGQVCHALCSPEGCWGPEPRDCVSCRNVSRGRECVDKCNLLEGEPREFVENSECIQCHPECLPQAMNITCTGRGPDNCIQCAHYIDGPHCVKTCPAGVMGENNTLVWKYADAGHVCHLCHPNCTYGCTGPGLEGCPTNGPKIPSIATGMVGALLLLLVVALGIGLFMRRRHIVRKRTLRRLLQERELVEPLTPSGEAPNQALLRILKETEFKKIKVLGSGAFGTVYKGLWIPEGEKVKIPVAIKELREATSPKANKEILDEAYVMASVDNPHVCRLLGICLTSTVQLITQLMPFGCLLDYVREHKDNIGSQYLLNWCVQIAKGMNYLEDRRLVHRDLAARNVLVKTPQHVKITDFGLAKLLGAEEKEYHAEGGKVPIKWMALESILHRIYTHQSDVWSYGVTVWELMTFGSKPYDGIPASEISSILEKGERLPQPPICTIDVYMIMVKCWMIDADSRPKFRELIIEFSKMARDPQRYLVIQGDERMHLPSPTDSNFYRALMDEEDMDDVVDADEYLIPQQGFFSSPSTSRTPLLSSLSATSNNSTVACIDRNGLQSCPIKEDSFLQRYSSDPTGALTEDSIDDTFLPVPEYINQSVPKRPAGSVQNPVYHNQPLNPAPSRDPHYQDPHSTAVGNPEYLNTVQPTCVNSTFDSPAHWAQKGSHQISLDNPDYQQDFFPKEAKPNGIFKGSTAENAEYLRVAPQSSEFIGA
Structure (SMILES),composite z-score [1],composite z-score [2],composite z-score [3],z-score [4],composite z-score [5],composite z-score [6],composite z-score [7],composite z-score [8],composite z-score [9],composite z-score [10],composite z-score [11],z-score [12],composite z-score [13],composite z-score [14],composite z-score [15],composite z-score [16],composite z-score [17],composite z-score [18],composite z-score [19],composite z-score [20]
O=C1O[C@@H](c2ccccc2)[C@@H](c2ccccc2)N2[C@@H](c3ccccc3OCCO)[C@]3(C(=O)Nc4ccc(C#CC5=CCCCC5)cc43)[C@@H](C(=O)N3CCCCCCC3)[C@H]12,2.01,2.94,1.63,-1.06 (inactive),1.54,1.39,1.81,1.75,2.56,1.8,1.52,-3.29,1.74,3.02,1.72,1.4,3.21,3.35,5.37,3.65
CC(CO)N1C(=O)[C@@H]2C3C(=O)OCCC/C=C\[C@H]3OC23C=CCN(C(C)(C)C)C(=O)[C@@H]13 (stereo not given in full),0.205,-0.349,-0.522,0.742 (inactive),0.259,-0.0474,-0.325,0.0856,0.113,0.0635,-0.898,0.367,-0.0466,-0.565,-0.769,-0.192,0.108,-0.147,0.859,0.149
O=C(NC1CC1)[C@@H]1c2ccccc2C(=O)N(Cc2ccccc2Cl)[C@H]1c1ccc(CO)cc1,0.814,0.893,1.02,-0.544 (inactive),0.474,1.24,0.186,0.654,0.63,1.17,0.791,-2.09,0.697,1.08,0.287,-0.0765,-0.138,0.233,1.46,0.759
CC(C)(C)OC(=O)CC[C@]1(C(=O)N2CCOCC2)N=C(c2ccc(OCCCO)cc2)O[C@H]1c1ccccc1N=[N+]=[N-],1.5,0.653,0.854,-0.921 (inactive),1.18,1.2,-0.0405,0.0265,0.283,0.936,1.05,2.2,0.119,0.981,0.0644,-0.0125,0.308,1.37,2.43,1.23
CCCC=C(CCC)[C@@H](NC(=O)c1cccs1)c1ccc(C(F)(F)F)cc1,0.119,0.607,0.406,-2.16 (inactive),0.36,1.25,0.569,0.857,-0.568,0.454,1.17,-0.668,1.16,1.48,0.522,0.0546,0.336,1.15,1.27,0.734
